Assay outcomes: PubChem, National Center for Advancing Translational Sciences (NCATS)
Most compounds without a hit are left out; they make up all but 0.59% or so of the library.
RXFP1 agonist: activates the human relaxin receptor RXFP1. AID 2676. HEK293T-RXFP1 cAMP TR-FRET, 30 min; response scale: percent of porcine relaxin response, buffer zero. Potency, µM (series often up to 57.5 µM), for the others: at the top dose activation, usual class: activators. hit rate 0.3% among 370,000; also: potency is read from the fitted curve at half-maximal effect; nearly all actives have a fitted effect of over 60% in size
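HEK293 cells stably expressing RXFP1, treated 30 min at 37C with compounds plus PDE4 inhibitor Ro 20174; cAMP measured by HTRF TR-FRET. Normalized to buffer and 29 nM porcine relaxin; EC50 by Hill fit.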
BCR signal inh: inhibitors of chronic active B-cell receptor signaling; ABC-DLBCL IkBa-CBG/CBR reporter, luminescence ratio, 4 h; Potency, µM (top dose mostly 46.1 µM), for inactives: at the top dose activity change, negative = inhibition, usual class: inhibitors; hit rate 0.05% among 340,000; AID 493014; active = well fitted inhibition curve with a large enough effect in the signal ratio, with a control signal flat, not every such curve was filed as active; inconclusive = small, poorly fitted or top-dose-only effect, or effect the other way, or a change in a side signal; the % refers to the signal ratio;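 also: potency is read from the fitted curve at half-maximal effect; plate controls were basal doxycycline-induced cells for no effect and cells given 10 µM MG132 for full effect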
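TMD8 human ABC-DLBCL cells with doxycycline-inducible IκBα–green luciferase fusion and unfused red luciferase, in 0.5% FBS medium; compounds up to 46 uM, 4 h at 37C. Green/red luminescence ratio, filter-overlap corrected, fitted to concentration-response curves.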
B2AR arrestin: recruits beta-arrestin to the human beta2-adrenergic receptor. P07550. beta-arrestin recruitment to beta2AR, cell-based reporter. Potency, µM (series often up to 46.1 µM), without a hit: at the highest dose activation, actives largely listed as activators. hit rate 0.02% among 330,000;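 also: potency is read from the fitted curve at half-maximal effect; 0% = DMSO controls and full agonism = EC100 isoproterenol or metaproterenol; nearly all actives have a fitted effect of over 65% in size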
Target sequence (P07550 whole entry, looked up): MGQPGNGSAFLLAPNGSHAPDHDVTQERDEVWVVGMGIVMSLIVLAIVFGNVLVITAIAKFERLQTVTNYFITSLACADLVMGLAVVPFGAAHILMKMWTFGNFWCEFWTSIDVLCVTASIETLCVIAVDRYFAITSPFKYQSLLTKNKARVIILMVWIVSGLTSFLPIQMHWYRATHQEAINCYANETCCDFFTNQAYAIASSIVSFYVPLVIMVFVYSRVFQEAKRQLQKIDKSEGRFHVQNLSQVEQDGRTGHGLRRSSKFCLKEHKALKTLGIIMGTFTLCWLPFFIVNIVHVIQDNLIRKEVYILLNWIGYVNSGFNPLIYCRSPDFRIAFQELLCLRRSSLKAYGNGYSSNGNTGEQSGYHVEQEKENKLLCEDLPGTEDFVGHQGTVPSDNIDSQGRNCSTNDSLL
RXFP1 antagonist: antagonists of human relaxin receptor RXFP1; activity change, negative = inhibition, % at 57.5 µM; hit rate 0.59% among 350,000; HEK293-RXFP1, relaxin-stimulated cAMP HTRF, 30 min; hits give low values; Q9HBX9;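 active = activity change of -60% or lower, but not beyond a set lower limit; inconclusive = change between -60% and -40%, or beyond the set limit; inactive = change above -40%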
* marks the source's active call; other numbers are inactive results; ? = inconclusive; nt = not tested or not shown. Unless noted, calls follow the shape of the dose curve; as a rule, active = well fitted activation curve with a large enough effect; inconclusive = small, poorly fitted or top-dose-only effect; inactive = flat fitted curve, though single readings scatter. Unless noted, % is scaled to controls: 0 for no effect and ±100 for the full control effect.

SMILES	RXFP1 agonist	BCR signal inh	B2AR arrestin	RXFP1 antagonist
COc1ccc2c(c1)c(CC(=O)NCc1cc([N+](=O)[O-])ccc1O)c(C)n2C(=O)c1ccc(Cl)cc1	5%	?	0%	-84*
CCN(CC)c1ccc(NC(=O)c2cccn2-c2nnc(N3CCCCC3)s2)c(C)c1	-2%	nt	nt	-60*
O=C(/C=C/C(Cl)(Cl)Cl)Nc1ccc(Cl)cc1	nt	nt	nt	-73*
CCOc1cccc(-c2c(C(=O)N/N=C/c3ccsc3)nnn2-c2nonc2N)c1	0%	?	-1%	-61*
O=[N+]([O-])c1cccc(CSc2nnc3ccccn23)c1	25µM*	-6%	0%	3
S=C(NCc1ccc(Cl)cc1)NCc1ccccn1	1%	4%	0%	-2
O=c1c2ccccc2[nH]c(=S)n1CCc1ccccc1	-1%	?	7%	-11
CC(C)Oc1ccc(CNC(=O)CN2C(=O)CCn3nc(-c4cn(C)c5ccccc45)cc32)cc1	2%	nt	nt	-16
CCSc1nnc2ccc(-c3ccc(OC)c(OC)c3)nn12	8%	7.9µM*	0%	2
CCC(C(=O)NCCc1ccco1)n1nc(C)c2c(C)n(-c3ccccc3)nc2c1=O (stereo not given)	2%	-16%	0%	-11
CCOc1ccccc1CNC(=O)c1ccc2c(c1)nc1n2CCCCC1	3%	nt	nt	-11
NS(=O)(=O)c1cc(C(=O)NN2C[C@H]3[C@H]4CCC(C4)[C@H]3C2)ccc1Cl	nt	nt	nt	-7
O=C(/C=C/c1cccc(Cl)c1)c1nc2ccccc2[nH]1	1%	?	-1%	-82*
COc1ccc(-c2c3c([nH]c(=S)c2C#N)CCC3)cc1	32µM*	9%	0%	16
O=C(Nc1ccc(Nc2ccccc2)cc1)c1ccc(Br)o1	-1%	-2%	0%	-68*
CCC(C)NC(=O)c1ccc(-n2c(=S)[nH]c3ccccc3c2=O)cc1 (stereo not given)	4%	-2%	-1%	-105*
COc1cc(CNCCO)cc(Br)c1OCc1ccccc1Cl	0%	?	0%	-76*
COc1cccc(-c2csc(-c3c(N)c(C(=O)c4ccccc4)n4ccccc34)n2)c1	7%	nt	nt	-7
Cc1nn(C(C)C)c(C)c1CN1CCC(C(=O)Nc2cccc(-c3cccc(F)c3)c2)CC1	0%	?	-1%	-82*
O=C(CSc1nc(-c2ccc(Cl)cc2)[nH]c(=O)n1)Nc1cccc(Cl)c1	0%	-13%	-1%	-70*
CCc1cc(=O)[nH]c(-n2[nH]c(-c3ccccc3)cc2=O)n1	0%	0%	0%	-14
N#Cc1ccsc1NC(=O)C1CCN(S(=O)(=O)c2cccs2)CC1	0%	?	0%	-70*
O=C(Nc1nnc(-c2ccco2)s1)C1CCCCC1	5%	?	0%	-3
CN(C)CCCN(C(=O)c1ccc2ccccc2c1)c1nc2cc3c(cc2s1)OCO3	0%	-11%	0%	-61*
Cc1cc(C)c(NC(=O)COC(=O)Cc2cccs2)c(C)c1	0%	1%	0%	-109*
SMILES	RXFP1 agonist	BCR signal inh	B2AR arrestin	RXFP1 antagonist
CCOC(=O)c1cc(OC(=O)c2ccc(C)cc2)n(-c2ccccc2)n1	0%	nt	nt	nt
OC(CN1CCN(c2ccccn2)CC1)Cn1c2ccc(Cl)cc2c2cc(Cl)ccc21 (stereo not given)	-1%	19%	0%	5
COc1cc(C(=O)Nc2nnc(S(=O)(=O)N(C)c3ccccc3)s2)cc(OC)c1OC	0%	nt	nt	-64*
CCOC(=O)CSc1nnc2n(-c3ccccc3)c(=O)c3c4c(sc3n12)COC(C(C)C)C4 (stereo not given)	1%	nt	nt	-2
C=C1C(=O)C23C(O)C1CCC2C12CCCC(C)(COC(C)=O)C1C(O)C3(O)OC2 (stereo not given)	nt	nt	nt	-117*
CCOC(=O)N1CCN(c2c(F)cc3[nH]c(=S)[nH]c3c2Br)CC1	5%	?	0%	-65*
Cc1cccc(C)c1Nc1c(-c2ccccc2F)nc2cccc(C)n12	5%	nt	nt	-100*
Cc1cccc(NC(=O)CSc2ccc3nnc(-c4cccnc4)n3n2)c1	?	-14%	-1%	-2
Cc1ccc(-c2ccccc2C#N)cc1	nt	nt	nt	-8
COc1ccc(C(=O)Nc2cccc(-c3nnc(-c4ccco4)o3)c2)cc1	0%	?	0%	-34
O=C(COC(=O)c1ccc(O)cc1O)Nc1cc(-c2ccccc2)nn1-c1ccccc1	-1%	?	0%	-73*
CC(C)(C)c1nnc(NS(=O)(=O)c2ccccc2)s1	nt	nt	nt	-4
COc1ccc(C2Nc3ccccc3-c3nnc(SC)nc3O2)cc1C (stereo not given)	3%	nt	nt	-6
COc1cc(OC)cc(C2=NC3(CCC(C)CC3)NC2=S)c1 (stereo not given)	1%	?	0%	-108*
Cc1cc(C)n(-c2nc(NCCCN(C)C)c3c4c(sc3n2)COC(C)(C)C4)n1	-3%	?	0%	-9
CN(C)c1ccc(C(CNC(=O)COc2ccc(Cl)cc2)N2CCOCC2)cc1 (stereo not given)	8%	nt	nt	-9
Cn1c(=O)cc(OCCCC(=O)N2CCCCC2)c2ccccc21	0%	-14%	0%	-9
OC1(c2ccc(OC(F)F)cc2)CSC(=Nc2cccnc2)N1Cc1ccco1 (stereo not given)	4%	-12%	0%	-31
CC(=O)Nc1ccc(C=CC=Cc2cccc([N+](=O)[O-])c2)cc1	nt	nt	nt	-61*
NS(=O)(=O)c1ccc(CCn2c(=S)[nH]c3ccccc3c2=O)cc1	0%	-10%	0%	-64*
CC(C)(C)NC(=O)c1cccc(NC(=O)Cc2cccs2)c1	-1%	7%	0%	7
CCCCCOc1ccc(C2SC(=O)NC2=O)cc1OCC (stereo not given)	nt	nt	nt	-32
CCOC(=O)CCCCC(=O)c1[nH]c(=O)[nH]c1CSc1nnc2c3cc(Br)ccc3n(C)c2n1	14µM*	0%	0%	nt
Cc1cc2c(cc3c(SCc4ccccc4Cl)nnc(C)n32)o1	7%	nt	nt	-17
COc1ccccc1N(C(C)=O)C1=C(Cl)C(=O)c2ccccc2C1=O	nt	nt	nt	-87*
SMILES	RXFP1 agonist	BCR signal inh	B2AR arrestin	RXFP1 antagonist
Cc1nc(NC(=O)c2cncc(Br)c2)ccc1Br	5%	4%	0%	12
O=C(/C=C/c1ccccc1)NC(=S)Nc1ccc(CN2CCOCC2)cc1	2%	-1%	1%	-63*
CCOC(=O)c1c(NC(NC(C)=O)C(Cl)(Cl)Cl)sc2c1CCCC2 (stereo not given)	-1%	?	0%	-68*
Cc1nc2sc(C)c(C)n2c(=O)c1S(=O)(=O)N1CCN(c2ccccc2F)CC1	8%	nt	nt	12
COc1ccccc1-c1nnc(SC(C(=O)c2c[nH]c3ccccc23)c2ccccc2)n1C (stereo not given)	0%	20%	1%	2
O=c1oc2ccccc2c(N2CCN(c3ccccc3F)CC2)c1CN1CCCC1	4%	nt	nt	-9
Cc1ccc(NC(=O)COC(=O)Cc2cccs2)c(Br)c1	0%	3%	-1%	-3
COc1ccccc1NC(=O)c1cccc(N2C(=O)C3C4C=CC(C4)C3C2=O)c1 (stereo not given)	-5%	?	0%	-77*
Cc1ccc(N(Cc2cccs2)C(=O)c2ccc(Br)o2)cc1	0%	nt	nt	-85*
